From PubChem BioAssay (NCI)
The panel holds about 83,000 compounds, 20% with a hit somewhere; the sample as a whole holds those more often.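 Negative percent growth values reflect cell death: -40 means 40% of the cells present at the start died, and -100 means all died.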 Unmarked numbers belong to inactive results. Active and inactive are the calls of the source. Rule for the calls: active = growth percent below 10; inactive = the rest.

Legend:
Assay in all cases: NCI-60 one-dose screen, 48 h (100 = growth as untreated, 0 = no growth, -100 = all killed)
Conditions in all cases: 10 µM unless noted
[1] = test system: T-47D breast
[2] = test system: BT-549 breast
[3] = test system: MDA-MB-435 melanoma
[4] = test system: SW-620 colon
[5] = test system: MCF7 breast
[6] = test system: HCT-116 colon
[7] = test system: HCC-2998 colon
[8] = test system: KM12 colon

| SMILES | growth [1] | growth [2] | growth [3] | growth [4] | growth [5] | growth [6] | growth [7] | growth [8] |
| --- | --- | --- | --- | --- | --- | --- | --- | --- |
| COc1cc(/C=C/C(=O)c2cccc(-n3cc(-c4ccc(Cl)cc4)[nH]c3=O)c2)cc(OC)c1OC | 41.1% | 86.2% | 27.1% | -19.4% (active) | 11.9% | -45.7% (active) | 75.8% | 46% |
| Cn1cc(-c2ccc3nc(-c4ccc(CC(=O)Nc5cc(C(C)(C)C)no5)cc4)cnc3c2)cn1 | 26% [30 µM] | 53.3% [30 µM] | 26.2% [30 µM] | 34.5% [30 µM] | 87.1% [30 µM] | 15.3% [30 µM] | 47.3% [30 µM] | 6.95% [30 µM] (active) |
| COc1ccc(/C(C)=N/NS(=O)(=O)c2ccc(C)cc2)cc1OC | 87.8% | 100% | 103% | 102% | 102% | 95.1% | 99.9% | 108% |
| O=C1c2ccccc2C(=O)c2cc(Cn3cc[n+](Cc4ccc5ccccc5c4)c3)ccc21 | 70.1% | 60.1% | 84.8% | 84.2% | 59.2% | 84.3% | 79.1% | 77.8% |
| COc1cc(-c2ccc(-c3ccc(C(=N)N)nc3)s2)cc(OC)c1OC | 66.2% | 89.8% | 37.1% | 29.2% | -1.33% (active) | 0.952% (active) | 12.1% | 49.1% |
| O=C1/C(=C/c2ccccc2[N+](=O)[O-])COc2ccc(O)c(O)c21 | 12.4% | 21.3% | -62.2% (active) | -38.7% (active) | 6.98% (active) | -15.4% (active) | -46.5% (active) | -3.65% (active) |
| CN(C)c1ccc(C#Cc2c(F)cccc2Cl)cc1 | 41.8% | 98.2% | 99.8% | 96% | 39.5% | 84.8% | 76.2% | 85.4% |
| Nc1ccn(C2OC(F)(CO)C(O)C2F)c(=O)n1 (stereo unspecified) | 55.3% | 44.4% | 52.9% | 52.1% | 21.7% | 35.3% | 48.3% | 59.2% |
| O=C(O)CC1Sc2ccccc2NC1=O (stereo unspecified) | 111% | 118% | 104% | 103% | 255% | 100% | 106% | 104% |
| COc1ccc(O)c(-c2cc(-c3ccccc3)c(C#N)c(=O)[nH]2)c1 | 79.3% | 70.6% | 102% | 105% | 87.5% | 89.7% | 99.8% | 90.8% |
| CC(C)CCC[C@@H](C)[C@H]1CCC2C3=CCC4C(=O)C=CC(=O)C4C3CC[C@@]21C (stereo partly specified) | -18.9% (active) | -1.63% (active) | 5.05% (active) | -10.1% (active) | 8.65% (active) | -75.5% (active) | 12.4% | 7.56% (active) |
| COC(=O)CCCNC(=O)C(=O)c1c(O)c(O)c(C(C)C)c2cc(C)c(-c3c(C)cc4c(C(C)C)c(O)c(O)c(C(=O)C(=O)NCCCC(=O)OC)c4c3O)c(O)c12 | 4.43% (active) | 8.07% (active) | 13% | 19.2% | 10.9% | -30.9% (active) | 29.5% | 8.55% (active) |
| O=C1Nc2ccccc2SC1c1ccccc1Cl (stereo unspecified) | 92.9% | 82.9% | -12.6% (active) | 75.5% | 119% | 105% | 124% | 53.7% |
| CCOC(=O)C(=CNc1ccccc1[N+](=O)[O-])C(=O)OCC | 90% | 103% | 111% | 99.5% | 92.9% | 100% | 96.1% | 106% |
| COc1ccc(-c2cc(-c3cc(OC)ccc3OC)[nH]c(=O)c2C#N)cc1 | 63.8% | 48.7% | 1.49% (active) | 26.7% | 59.5% | 29.9% | 75.9% | 51.4% |
| CCc1cc(Cc2cc(CC)cc(C(C)(C)C)c2O)c(O)c(C(C)(C)C)c1 | -0.979% (active) | 40.5% | 18.4% | 23.3% | 11.2% | 6.96% (active) | 4.71% (active) | 19.4% |

| SMILES | growth [1] | growth [2] | growth [3] | growth [4] | growth [5] | growth [6] | growth [7] | growth [8] |
| --- | --- | --- | --- | --- | --- | --- | --- | --- |
| Nc1ccc(CCCCc2ccccc2)c(Cl)c1 | 89.9% | 91.9% | 99.1% | 92.3% | 98.6% | 92.6% | 113% | 101% |
| COc1cc2c(cc1OC)-c1ccc3cc4c(cc3c1N(CCN(C)C)C2)OCO4 | -12.3% (active) | -2.52% (active) | 40% | 9.79% (active) | 4.64% (active) | -85.8% (active) | 26.7% | 17.1% |
| O=C1C2=C(CCN(Cc3ccccc3)C2)N2CCN=C2N1Cc1ccc(F)cc1F | 33.4% | 34.6% | 32.3% | 40.9% | 30.1% | 23.3% | 34.3% | 44.7% |
| CC(c1ccc(-n2cccn2)cc1)c1cnc(N2CCc3ccc(C(N)=O)cc3C2)s1 (stereo unspecified) | 2.07% (active) | 12% | 40.4% | 97.3% | 37% | 40.6% | 80.9% | 68.2% |
| O=C(NCCOCCOCCOCCNC(=O)c1cc2c(o1)C(=O)c1ccccc1C2=O)NC12CC3CC(CC(C3)C1)C2 | 9.45% (active) | -84.9% (active) | -95.9% (active) | -8.88% (active) | -63.3% (active) | 3.1% (active) | -67.6% (active) | -1.07% (active) |
| O=C1CSC(c2ccccc2O)N1c1nnc(Cn2cnnc2)o1 (stereo unspecified) | 71.2% | 87.7% | 97.8% | 105% | 54.6% | 88.6% | 77.5% | 84.3% |
| C=C(C)[C@@H]1CC[C@@]2(C(=O)O)CC[C@]3(C)C(CCC4[C@@]5(C)CCC(OS(=O)(=O)c6ccccc6)C(C)(C)C5CC[C@]43C)C12 (stereo partly specified) | 34.9% | 58.9% | 59.4% | 48.8% | 50.6% | 25.7% | 33.9% | 31.4% |
| COc1ccc(/C(C)=C(\c2ccc(Cl)cc2)c2ccc(OCCN3CCCC3)cc2)cc1F | 50.7% | 66.3% | 31.6% | 13.3% | 9.96% (active) | 14.3% | 18.6% | 7.85% (active) |
| O=C(Nc1ccccn1)[C@H](O)[C@@H](O)C(=O)N1CCOCC1 | 100% | 114% | 111% | 110% | 110% | 99.3% | 116% | 108% |
| CCOC(=O)c1nnn(C(Cc2ccccc2Cl)C(=O)OCC)c1C (stereo unspecified) | 97.6% | 107% | 105% | 98% | 104% | 100% | 109% | 102% |
| O=C(CC12CC3CC(CC(C3)C1)C2)NCCOCCOCCOCCNC(=O)c1cc2c(o1)C(=O)c1ccccc1C2=O | 1.06% (active) | -90.6% (active) | -96.8% (active) | -10.6% (active) | -67.2% (active) | -19.6% (active) | -73.7% (active) | 2.29% (active) |
| O=C(/C=C/C12c3ccccc3C(c3ccccc31)C1C(=O)NC(=O)C12)c1ccc(Cl)cc1 (stereo unspecified) | 39.9% | 9.59% (active) | -19.4% (active) | -3.94% (active) | 10.6% | -27.8% (active) | -67% (active) | -36.6% (active) |
| O=C(CC1Sc2ccccc2NC1=O)NNc1ccc(F)cc1 (stereo unspecified) | 66.4% | 88.6% | 31% | 106% | 84.7% | 71.6% | 63.7% | 77.4% |
| Clc1ccc(-c2nnc(-c3ccco3)o2)cc1 | 99.2% | 101% | 89.7% | 99.5% | 95.2% | 87.3% | 94.4% | 106% |
| Cc1cc(-c2noc(C(F)(F)F)n2)ccc1N1CCN(c2cc(C(=O)N(C)C)no2)CC1 | 46.6% | 66.6% | 71% | 84.7% | 55.5% | 45.7% | 80.8% | 85.2% |
| COc1ccc(/C=C2\COc3ccc(O)cc3C2=O)cc1OC | 73% | 75.7% | 24.4% | 10.6% | 27.3% | 11.7% | 121% | 20.2% |
